Pol beta inh: blocks human DNA polymerase beta activity | P06746 | Pol beta primer extension/strand displacement, fluorescence kinetic | Potency, µM (titrated, usually from 114 µM), without a hit: at the highest dose activity change, negative = inhibition, hits mostly inhibitors | hit rate 1.3% among 340,000 | AID 485314; note: % is set by controls: 0 for no effect and ±100 for the full control effect
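Kinetic readout of DNA synthesis with strand displacement by Pol beta. Compound and 10 nM enzyme sit 15 min at room temperature; 50 nM substrate starts the reaction, read immediately and at 10 min.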
POLK inh: inhibitors of human DNA polymerase kappa. hit rate 0.53% among 400,000. purified Pol kappa, fluorescent DNA synthesis assay, 10 min. Potency, µM (series often up to 107 µM), without a hit: at the highest dose activity, negative = inhibition, usual class: inhibitors; note: % is set by controls: 0 for no effect and ±100 for the full control effect
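Readout: fluorescence, taken kinetically at 0 and 10 min. Conditions: 10 nM Pol kappa, 15 min RT compound preincubation, 50 nM substrate final. Controls: enzyme-free buffer wells.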
Pol iota inh: DNA polymerase iota (human) inhibition. Q9UNA4. Pol iota fluorescent replication assay, 10 min. Potency, µM (highest dose often 115 µM), for inactives: at the top dose activity, negative = inhibition, actives largely listed as inhibitors. hit rate 1% among 390,000. AID 588590
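Fluorescent replication assay read twice, at 0 min and 10 min after adding 50 nM (final) substrate. Enzyme (10 nM) and compounds were first incubated 15 min at room temperature; enzyme-free buffer wells were negative controls.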
FEN1 inh: human FEN1 inhibition. P39748. Recombinant FEN1 flap cleavage, fluorescence, 15 min. Potency, µM (doses to about 114 µM), inactives show top-dose activity change, negative = inhibition, most hits filed as inhibitors. hit rate 0.35% among 390,000; note: % is set by controls: 0 for no effect and ±100 for the full control effect; nearly all actives have a fitted effect of over 65% in size
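Steps: FEN1 (10 nM) dispensed; compound added by pin tool; 15 min at room temperature; substrate added to 50 nM final; reads at 0 min and 15 min; data normalized and fitted (four-parameter Hill).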
POLH inh: blocks human DNA polymerase eta activity | recombinant Pol eta, fluorescent DNA replication assay | AID 588591 | hit rate 1.2% among 390,000 | Potency, µM (top dose mostly 114 µM), for the others: at the top dose activity change, negative = inhibition, usual class: inhibitors | Q9Y253; note: % is set by controls: 0 for no effect and ±100 for the full control effect
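Fluorescent replication assay: 50 nM final substrate added after a 15 min room-temperature compound preincubation with 10 nM enzyme. Signal taken at 0 min and again at 10 min.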
WRN helicase inh: inhibitors of human WRN helicase; Q14191; WRN helicase unwinding, fluorescent forked duplex, kinetic; Potency, µM (highest dose often 114 µM), without a hit: at the top dose activity change, negative = inhibition, actives largely listed as inhibitors; hit rate 0.46% among 360,000; AID 651768; note: % is set by controls: 0 for no effect and ±100 for the full control effect; nearly all actives have a fitted effect of over 55% in size
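Fluorescence dequenching readout, ex 525 nm/em 598 nm, kinetic mode: forked duplex DNA (100 nM final) with adjacent fluorophore and quencher unwound by WRN (20 nM final) with 2 mM ATP. Compound preincubation 15 min, room temperature.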
* hit, by the source's call; ? = inconclusive; · = no result given; [ ] = another dose, or the depositor's remark. Rows were chosen to be rich in hits. Some 2.4% of all compounds tested hit in one or more screens of this group. Calls come from the whole dose curve; as a rule, active = well fitted curve in the direction sought with a large enough effect; inconclusive = small, poorly fitted or top-dose-only effect, or another doubt; inactive = no such curve, though single readings can be large; an effect the other way counts as inactive or inconclusive. Potency is the fitted concentration of half-maximal effect.

SMILES	Pol beta inh	POLK inh	Pol iota inh	FEN1 inh	POLH inh	WRN helicase inh
Cc1cnc(CNc2cc(-c3ccoc3)ncn2)cn1	·	-9.1%[60.1 µM]	·	·	·	·
N#C/C(=C\c1c(Oc2ccc(F)cc2)nc2ccccn2c1=O)c1nc2ccccc2s1	?	?	20µM*	?	-20.0%	·
CC1CCc2nc3ccc(S(=O)(=O)N4CCC(C(=O)NCc5ccccc5Cl)CC4)cc3c(C(=O)O)c2C1 (configuration not stated)	39.8µM*	?	50.1µM*	12.2%	?	-18.4%
NCCNC(=O)c1ccc(Cl)cn1	·	-3.3%[19.4 µM]	·	·	·	·
CC(C)(CO)C(O)C(=O)NCCCC(=O)O (configuration not stated)	·	2.3%[19.4 µM]	·	·	·	·
Cc1oc2c(O)c(O)ccc2c(=O)c1-c1cnn(-c2ccccc2)c1	2.6%	39.8µM*	?	11.5%	?	-34.7%[57.1 µM]
Cc1nn(-c2ccccn2)c2c1C(=O)C(Br)CC2 (configuration not stated)	9.8%	-3.3%	133.0%	-5.4%	7.0%	56.2µM*
O=C1C(=NO)CCc2ccccc21	·	-22.9%	?	-4.5%	17.8µM*	?
CCC(C)/C(C)=N/Nc1ccc(S(N)(=O)=O)cc1[N+](=O)[O-] (configuration not stated)	5.1%	0.0%	115.9%	-8.6%	89.1µM*	4.4%
Cc1ccc(S(=O)(=O)Cc2ccc(C(=O)N3CCCCCC3)o2)cc1	11.5%	-5.5%	-19.2%	-14.4%	-2.9%	-1.1%
CCC1CC=CC2C1C(=O)N(Cc1ccccc1)C2c1ccc(OC)c(Cl)c1 (configuration not stated)	·	-11.8%	-0.8%	0.8%	·	·
Cc1ccc(CCNC(=O)c2ccc3c(c2)c(C)c(C)n3Cc2ccccc2)cc1	3.1%	-8.0%	15.8%	3.0%	-9.3%	·
Cc1ccc(S(=O)(=O)Nc2ccc(O)c3cccnc23)cc1	6.5%	7.0%	48.6%	7.8%	-18.1%	-4.8%
COc1ccc2c(c1OC)C(=O)N1C2SC[C@H]1C(=O)NCCC(C)C (some centres not stated)	24.5%	-21.5%	?	15.5%	-14.0%	6.8%
O=C(COC(=O)c1ccc(Br)o1)Nc1nc2c(F)c(F)c(F)cc2s1	11.2µM*	?	-28.8%	-0.5%	56.2µM*	-15.3%

Screening results: PubChem, National Center for Advancing Translational Sciences (NCATS)
